Results from PubChem BioAssay.

assay: small-molecule microarray binders of probe aWnt5a, primary screen, biochemical, biotinylated probe, 635/667 nm fluorescence (AID 1113); conditions: higher = more signal;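 further: score merges 667 nm fluorescence intensity with signal-to-noise per printed feature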

With `CC(C)N1C(=O)c2ccccc2[C@](C)(C(=O)NCCN2CCOCC2)[C@@H]1c1ccc(CO)cc1` as the compound, how does the composite z-score read?
The composite z-score was -0.139.

Which composite z-score does the source give for `COCCCNC(=O)[C@@H]1c2ccccc2C(=O)N(Cc2ccccc2Cl)[C@H]1c1ccc(CO)cc1` here?
The composite z-score was -0.0792.

With `CC(C)NC(=O)[C@@]1(c2ccc([N+](=O)[O-])cc2)CC(=O)N(C2CCCCC2)[C@@H]1c1ccc(CO)cc1I` as the compound, how does the composite z-score read?
The composite z-score was 0.0375.

Which composite z-score does the source give for `C=C(CCCC)/C(=C/C[C@H](OC(C)=O)c1ccccc1OCCO)c1cc(C(=O)OC)ccc1OC` here?
Its composite z-score is -0.12.

For `COCCOC(=O)N1C(=O)[C@@]2(c3cc(C#Cc4ccc(OC)cc4)ccc31)[C@H](c1ccc(O)cc1)N1[C@H](c3ccccc3)[C@H](c3ccccc3)OC(=O)[C@H]1[C@@H]2C(=O)N1CCc2cc(OC)c(OC)cc2C1`, which composite z-score is on record?
Its composite z-score is 0.0017.

For `O=C1C2C=CC(C(O)Cc3ccccc3)N(n3cnnc3)C2C(=O)N1Cc1ccccc1` (stereo not drawn), which composite z-score is on record?
Its composite z-score is 0.127.

With `C=CC[C@]1(C(=O)NCc2ccccc2)N=C(c2ccc(OCCCO)cc2)O[C@H]1c1ccccc1N=[N+]=[N-]` as the compound, how does the composite z-score read?
Its composite z-score is 0.0108.

With `CCOC(=O)C[C@H]1[C@H](OC(=O)c2ccc(C(=O)c3ccccc3)cc2)[C@@H](NC(=O)c2ccc3ccccc3n2)c2cc(OCCCO)ccc2N1C(=O)c1ccccc1` as the compound, how does the composite z-score read?
Its composite z-score is 0.0079.

For `CN(C)C(=O)[C@@]1(CCS(=O)(=O)c2ccccc2)COC(c2ccc(OCCCO)cc2)=N1`, which composite z-score is on record?
The composite z-score was -0.154.

Which composite z-score does the source give for `COc1ccccc1CN1C(=O)c2ccccc2[C@@H](C(=O)NC2CC2)[C@@H]1c1ccc(CO)cc1` here?
Its composite z-score is -0.0512.

For `COC(=O)[C@H](Cc1ccccc1)N[C@@H](/C=C/C1CC1)[C@H](O)Cc1ccccc1`, which composite z-score is on record?
Its composite z-score is 0.454.

For `O=C1C2C=CC(C(O)c3cccc4ccccc34)N(Nc3ccccc3F)C2C(=O)N1c1ccccc1` (stereo not drawn), which composite z-score is on record?
The composite z-score was 0.0554.

Which composite z-score does the source give for `O=C(CS)NCCCCCCNC(=O)[C@@H]1C[C@@H]2C(=O)N[C@@H](Cc3ccccc3)C(=O)N2[C@@H]1c1cccc(OCCO)c1` here?
The composite z-score was 0.0102.

For `NC(=O)NCC#Cc1ccc2c(c1)[C@]1(C(=O)N2)[C@H](C(N)=O)[C@H]2C(=O)O[C@H](c3ccccc3)[C@H](c3ccccc3)N2[C@@H]1c1ccc(O)cc1`, which composite z-score is on record?
Its composite z-score is 0.726.

With `CCCC[C@@H]1C[C@H]1[C@@H](NC(=O)c1cccs1)c1ccc(-c2ccccc2)cc1` as the compound, how does the composite z-score read?
The composite z-score was -0.0704.

Which composite z-score does the source give for `C=CCOC(=O)[C@H]1[C@@H]2C(=O)O[C@@H](c3ccccc3)[C@@H](c3ccccc3)N2[C@@H](c2ccc(OCCOC(=O)[C@@H]3C[C@@H]4C(=O)N[C@@H](CCCCNC(C)=O)C(=O)N4[C@@H]3c3ccc(O)cc3)cc2)[C@]12C(=O)Nc1ccccc12` here?
Its composite z-score is -0.0704.

For `CCCCCCc1nc(-c2ccc(OC)nc2)cc2c1[Si](C(C)C)(C(C)C)O[C@H]2c1ccccc1`, which composite z-score is on record?
The composite z-score was -0.176.

For `CC(C)C(CO)N1C(=O)[C@@H]2C3C(=O)OCCC/C=C\[C@H]3OC23C=CCN(CCN2CCOCC2)C(=O)[C@@H]13` (stereo partly drawn), which composite z-score is on record?
Its composite z-score is -0.0529.

For `C=C(COC)/C(=C/C[C@@H](OC(C)=O)c1ccc(OCCO)cc1)c1cnc2ccccc2c1`, which composite z-score is on record?
The composite z-score was -0.0761.

Which composite z-score does the source give for `CN(C)CCCCCCNC(=O)[C@@H]1C[C@@H]2C(=O)N[C@@H](Cc3ccccc3)C(=O)N2[C@@H]1c1ccc(O)cc1` here?
The composite z-score was -0.0425.

For `Cc1nc2cc(Br)ccc2c(=O)o1`, which composite z-score is on record?
Its composite z-score is -0.198.

With `COCCOC(=O)N1C(=O)[C@@]2(c3ccccc31)[C@H](c1ccc(O)cc1)N1[C@H](c3ccccc3)[C@H](c3ccccc3)OC(=O)[C@H]1[C@@H]2C(=O)Nc1nc2ccccc2s1` as the compound, how does the composite z-score read?
Its composite z-score is -0.0276.

For `COCC(=C=CC[C@@H](O)c1cccc(OCCO)c1)C[C@@H](O)c1ccccn1`, which composite z-score is on record?
Its composite z-score is -0.0459.

assay: small-molecule microarray binders of probe aShh, primary screen, biochemical, biotinylated probe, 635/667 nm fluorescence (AID 1114); conditions: higher = more signal;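 further: probe is biotin-labelled aShh protein from a stem cell growth factor screen; measures binding of labelled protein to compounds printed on the slide; score merges feature fluorescence at 667 nm with signal-to-noise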

For `Cc1ccccc1C(O)C1C=CC2C(=O)N(c3ccccc3)C(=O)C2N1Nc1ccc(C(C)C)cc1` (stereo not drawn), which composite z-score is on record?
The composite z-score was 0.14.

For `CCS[C@H]1[C@@H](C(=O)O)[C@H](c2ccc(C)cc2)N(S(=O)(=O)c2ccc(C)cc2)[C@@H]1CC`, which composite z-score is on record?
The composite z-score was -0.0035.

For `COc1cc(NN2C(C(O)c3ccco3)C=CC3C(=O)N(c4ccccc4)C(=O)C32)cc(OC)c1OC` (stereo not drawn), which composite z-score is on record?
Its composite z-score is -0.29.

Which composite z-score does the source give for `CNS(=O)(=O)c1ccc(C)cc1` here?
The composite z-score was -0.504.

For `O=C1N(Cc2ccccc2)c2ccccc2[C@@H]2OC(c3ccc(OCCCO)cc3)=N[C@]12CCS(=O)(=O)c1ccccc1`, which composite z-score is on record?
Its composite z-score is -0.0575.

With `COc1cc2c(cc1O)C(C1CC1)N(Cc1sc3ccccc3c1Cl)CC2` (stereo not drawn) as the compound, how does the composite z-score read?
The composite z-score was 0.0062.

With `Oc1ccc2cc[n+](Cc3sc4ccccc4c3Cl)cc2c1` as the compound, how does the composite z-score read?
The composite z-score was 0.318.

For `CC(C)N1C(=O)C[C@@](C(=O)NCC(F)(F)F)(c2ccc([N+](=O)[O-])cc2)[C@H]1c1ccc(CO)cc1`, which composite z-score is on record?
Its composite z-score is -0.372.

With `COCCCNC(=O)[C@@]1(C)c2ccccc2C(=O)N(C(C)C)[C@H]1c1ccc(CO)cc1` as the compound, how does the composite z-score read?
The composite z-score was -0.01.

With `COCCOC(=O)N1C(=O)[C@@]2(c3cc(C#CCC(C(=O)OC)C(=O)OC)ccc31)[C@H](c1ccccc1OCCO)N1[C@H](c3ccccc3)[C@H](c3ccccc3)OC(=O)[C@H]1[C@@H]2C(=O)N1CCN(c2ncccn2)CC1` as the compound, how does the composite z-score read?
The composite z-score was 0.166.

With `CCOC(=O)[C@H]1C/C=C/C[C@H](C(=O)OCC)C(=O)O[C@H]2[C@@H](OC)O[C@H](CO)[C@@H](OC(=O)c3c(OC)cccc3OC)[C@@H]2OC1=O` as the compound, how does the composite z-score read?
Its composite z-score is 0.244.

For `C=C(COC)/C(=C/C[C@@H](OC(=O)c1ccncc1)c1ccc(CO)o1)c1cc(C(=O)OC)ccc1OC`, which composite z-score is on record?
Its composite z-score is -0.138.

For `CC(C)N1C(=O)c2ccccc2[C@](C)(C(=O)NCCN2CCOCC2)[C@@H]1c1ccc(CO)cc1`, which composite z-score is on record?
The composite z-score was -0.206.

Which composite z-score does the source give for `COCCCNC(=O)[C@@H]1c2ccccc2C(=O)N(Cc2ccccc2Cl)[C@H]1c1ccc(CO)cc1` here?
The composite z-score was 0.0684.

Which composite z-score does the source give for `CC(C)NC(=O)[C@@]1(c2ccc([N+](=O)[O-])cc2)CC(=O)N(C2CCCCC2)[C@@H]1c1ccc(CO)cc1I` here?
The composite z-score was -0.189.

Which composite z-score does the source give for `C=C(CCCC)/C(=C/C[C@H](OC(C)=O)c1ccccc1OCCO)c1cc(C(=O)OC)ccc1OC` here?
Its composite z-score is 0.0048.

With `COCCOC(=O)N1C(=O)[C@@]2(c3cc(C#Cc4ccc(OC)cc4)ccc31)[C@H](c1ccc(O)cc1)N1[C@H](c3ccccc3)[C@H](c3ccccc3)OC(=O)[C@H]1[C@@H]2C(=O)N1CCc2cc(OC)c(OC)cc2C1` as the compound, how does the composite z-score read?
Its composite z-score is -0.301.

With `O=C1C2C=CC(C(O)Cc3ccccc3)N(n3cnnc3)C2C(=O)N1Cc1ccccc1` (stereo not drawn) as the compound, how does the composite z-score read?
Its composite z-score is -0.007.

For `C=CC[C@]1(C(=O)NCc2ccccc2)N=C(c2ccc(OCCCO)cc2)O[C@H]1c1ccccc1N=[N+]=[N-]`, which composite z-score is on record?
The composite z-score was 0.0875.

Which composite z-score does the source give for `CCOC(=O)C[C@H]1[C@H](OC(=O)c2ccc(C(=O)c3ccccc3)cc2)[C@@H](NC(=O)c2ccc3ccccc3n2)c2cc(OCCCO)ccc2N1C(=O)c1ccccc1` here?
The composite z-score was 0.308.

For `CN(C)C(=O)[C@@]1(CCS(=O)(=O)c2ccccc2)COC(c2ccc(OCCCO)cc2)=N1`, which composite z-score is on record?
The composite z-score was 0.414.

With `COc1ccccc1CN1C(=O)c2ccccc2[C@@H](C(=O)NC2CC2)[C@@H]1c1ccc(CO)cc1` as the compound, how does the composite z-score read?
Its composite z-score is 0.257.

With `COC(=O)[C@H](Cc1ccccc1)N[C@@H](/C=C/C1CC1)[C@H](O)Cc1ccccc1` as the compound, how does the composite z-score read?
The composite z-score was -0.309.

For `O=C1C2C=CC(C(O)c3cccc4ccccc34)N(Nc3ccccc3F)C2C(=O)N1c1ccccc1` (stereo not drawn), which composite z-score is on record?
The composite z-score was 0.14.

With `O=C(CS)NCCCCCCNC(=O)[C@@H]1C[C@@H]2C(=O)N[C@@H](Cc3ccccc3)C(=O)N2[C@@H]1c1cccc(OCCO)c1` as the compound, how does the composite z-score read?
Its composite z-score is 0.265.

Which composite z-score does the source give for `NC(=O)NCC#Cc1ccc2c(c1)[C@]1(C(=O)N2)[C@H](C(N)=O)[C@H]2C(=O)O[C@H](c3ccccc3)[C@H](c3ccccc3)N2[C@@H]1c1ccc(O)cc1` here?
Its composite z-score is 0.42.

With `CCCC[C@@H]1C[C@H]1[C@@H](NC(=O)c1cccs1)c1ccc(-c2ccccc2)cc1` as the compound, how does the composite z-score read?
The composite z-score was -0.138.

Which composite z-score does the source give for `C=CCOC(=O)[C@H]1[C@@H]2C(=O)O[C@@H](c3ccccc3)[C@@H](c3ccccc3)N2[C@@H](c2ccc(OCCOC(=O)[C@@H]3C[C@@H]4C(=O)N[C@@H](CCCCNC(C)=O)C(=O)N4[C@@H]3c3ccc(O)cc3)cc2)[C@]12C(=O)Nc1ccccc12` here?
Its composite z-score is 0.196.

For `CCCCCCc1nc(-c2ccc(OC)nc2)cc2c1[Si](C(C)C)(C(C)C)O[C@H]2c1ccccc1`, which composite z-score is on record?
The composite z-score was 0.108.

With `CC(C)C(CO)N1C(=O)[C@@H]2C3C(=O)OCCC/C=C\[C@H]3OC23C=CCN(CCN2CCOCC2)C(=O)[C@@H]13` (stereo partly drawn) as the compound, how does the composite z-score read?
The composite z-score was -0.209.

For `C=C(COC)/C(=C/C[C@@H](OC(C)=O)c1ccc(OCCO)cc1)c1cnc2ccccc2c1`, which composite z-score is on record?
Its composite z-score is 0.0557.

With `CN(C)CCCCCCNC(=O)[C@@H]1C[C@@H]2C(=O)N[C@@H](Cc3ccccc3)C(=O)N2[C@@H]1c1ccc(O)cc1` as the compound, how does the composite z-score read?
The composite z-score was 0.0668.

With `Cc1nc2cc(Br)ccc2c(=O)o1` as the compound, how does the composite z-score read?
Its composite z-score is -0.481.

Which composite z-score does the source give for `COCCOC(=O)N1C(=O)[C@@]2(c3ccccc31)[C@H](c1ccc(O)cc1)N1[C@H](c3ccccc3)[C@H](c3ccccc3)OC(=O)[C@H]1[C@@H]2C(=O)Nc1nc2ccccc2s1` here?
The composite z-score was 0.249.

Which composite z-score does the source give for `COCC(=C=CC[C@@H](O)c1cccc(OCCO)c1)C[C@@H](O)c1ccccn1` here?
The composite z-score was -0.221.
